{"source": "PubChem BioAssay", "key": {"[1]": {"assay": "StAR promoter reporter inhibitors, counter-screen for LRH-1 inverse agonist project, cell-based, luminescence, high throughput (AID 651611)", "conditions": "StAR promoter luciferase reporter counterscreen, at 3.6 µM, hits give high values"}, "[2]": {"molecular_target": "Nuclear receptor subfamily 5 group A member 2 (Homo sapiens) (UniProt O00482)", "sequence (O00482 whole entry, looked up)": "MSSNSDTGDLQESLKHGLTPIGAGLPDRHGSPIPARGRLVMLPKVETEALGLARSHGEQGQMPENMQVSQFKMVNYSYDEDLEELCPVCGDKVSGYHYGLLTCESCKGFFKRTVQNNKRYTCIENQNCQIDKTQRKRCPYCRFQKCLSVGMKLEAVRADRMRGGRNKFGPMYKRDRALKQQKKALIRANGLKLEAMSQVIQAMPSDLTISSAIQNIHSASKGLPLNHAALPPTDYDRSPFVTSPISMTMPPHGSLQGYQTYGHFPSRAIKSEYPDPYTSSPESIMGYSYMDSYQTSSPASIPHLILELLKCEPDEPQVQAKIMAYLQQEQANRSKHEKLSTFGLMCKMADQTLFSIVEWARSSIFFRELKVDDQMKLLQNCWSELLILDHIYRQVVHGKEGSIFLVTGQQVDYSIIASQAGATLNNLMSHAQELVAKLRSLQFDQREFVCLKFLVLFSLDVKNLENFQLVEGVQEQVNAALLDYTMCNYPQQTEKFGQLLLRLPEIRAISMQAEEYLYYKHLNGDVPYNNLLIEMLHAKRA", "assay": "LRH-1 (NR5A2) inverse agonists, retest, confirmation, cell-based, luminescence (AID 651613; in the data active = inhibition above about 42%;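 note: HEK293T cells co-transfected with LRH-1 and StAR promoter luciferase reporter; 0% = vehicle wells and 100% = parental cells lacking receptor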)", "conditions": "cell-based LRH-1 luciferase reporter, inverse agonism; at 3.6 µM; hits give high values"}, "[3]": {"molecular_target": "Steroidogenic factor 1 (Homo sapiens) (UniProt Q13285)", "sequence (Q13285 whole entry, looked up)": "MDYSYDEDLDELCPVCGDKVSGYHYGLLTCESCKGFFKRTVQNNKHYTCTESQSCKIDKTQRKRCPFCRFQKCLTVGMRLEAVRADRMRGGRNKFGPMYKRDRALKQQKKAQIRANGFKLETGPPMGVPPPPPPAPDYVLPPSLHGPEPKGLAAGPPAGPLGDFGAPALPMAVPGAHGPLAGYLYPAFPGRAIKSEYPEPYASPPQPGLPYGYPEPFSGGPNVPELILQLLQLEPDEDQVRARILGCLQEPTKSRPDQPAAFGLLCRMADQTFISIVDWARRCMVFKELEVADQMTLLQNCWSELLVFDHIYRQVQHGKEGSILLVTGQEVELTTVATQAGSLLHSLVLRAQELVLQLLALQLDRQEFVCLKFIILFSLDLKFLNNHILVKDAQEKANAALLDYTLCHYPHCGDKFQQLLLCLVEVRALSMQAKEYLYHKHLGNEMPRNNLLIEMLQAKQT", "assay": "SF1 (NR5A1) inverse agonists, counter-screen for LRH-1 inverse agonist project, cell-based, luminescence, high throughput (AID 651614; in the data active = inhibition above about 44%;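 note: cells cotransfected with StAR promoter reporter and SF1 expression vector; 0% = vehicle on cells with receptor and 100% = vehicle on cells lacking receptor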)", "conditions": "cell-based SF1 luciferase reporter, at 3.6 µM, hits give high values"}, "[4]": {"assay": "VP16 transactivation reporter inhibitors, counter-screen for LRH-1 inverse agonist project, cell-based, luminescence, high throughput (AID 651615; in the data active = inhibition above about 33%)", "conditions": "Gal4-VP16 luciferase reporter cells, at 3.6 µM, hits give high values"}, "[5]": {"tested_on": "transactivating tegument protein VP16 (Human herpesvirus 1)", "assay": "VP16 transactivation reporter inhibitors, counter-screen for SRC2 inhibitor project, cell-based, luminescence, single concentration (AID 652007; in the data active = inhibition above about 36%)", "conditions": "cell-based VP16 transactivation luciferase reporter, at 8.9 µM, hits give high values"}, "[6]": {"molecular_target": "Nuclear receptor coactivator 2 (Homo sapiens) (UniProt Q15596)", "sequence (Q15596 whole entry, looked up, the tested form may be a part)": "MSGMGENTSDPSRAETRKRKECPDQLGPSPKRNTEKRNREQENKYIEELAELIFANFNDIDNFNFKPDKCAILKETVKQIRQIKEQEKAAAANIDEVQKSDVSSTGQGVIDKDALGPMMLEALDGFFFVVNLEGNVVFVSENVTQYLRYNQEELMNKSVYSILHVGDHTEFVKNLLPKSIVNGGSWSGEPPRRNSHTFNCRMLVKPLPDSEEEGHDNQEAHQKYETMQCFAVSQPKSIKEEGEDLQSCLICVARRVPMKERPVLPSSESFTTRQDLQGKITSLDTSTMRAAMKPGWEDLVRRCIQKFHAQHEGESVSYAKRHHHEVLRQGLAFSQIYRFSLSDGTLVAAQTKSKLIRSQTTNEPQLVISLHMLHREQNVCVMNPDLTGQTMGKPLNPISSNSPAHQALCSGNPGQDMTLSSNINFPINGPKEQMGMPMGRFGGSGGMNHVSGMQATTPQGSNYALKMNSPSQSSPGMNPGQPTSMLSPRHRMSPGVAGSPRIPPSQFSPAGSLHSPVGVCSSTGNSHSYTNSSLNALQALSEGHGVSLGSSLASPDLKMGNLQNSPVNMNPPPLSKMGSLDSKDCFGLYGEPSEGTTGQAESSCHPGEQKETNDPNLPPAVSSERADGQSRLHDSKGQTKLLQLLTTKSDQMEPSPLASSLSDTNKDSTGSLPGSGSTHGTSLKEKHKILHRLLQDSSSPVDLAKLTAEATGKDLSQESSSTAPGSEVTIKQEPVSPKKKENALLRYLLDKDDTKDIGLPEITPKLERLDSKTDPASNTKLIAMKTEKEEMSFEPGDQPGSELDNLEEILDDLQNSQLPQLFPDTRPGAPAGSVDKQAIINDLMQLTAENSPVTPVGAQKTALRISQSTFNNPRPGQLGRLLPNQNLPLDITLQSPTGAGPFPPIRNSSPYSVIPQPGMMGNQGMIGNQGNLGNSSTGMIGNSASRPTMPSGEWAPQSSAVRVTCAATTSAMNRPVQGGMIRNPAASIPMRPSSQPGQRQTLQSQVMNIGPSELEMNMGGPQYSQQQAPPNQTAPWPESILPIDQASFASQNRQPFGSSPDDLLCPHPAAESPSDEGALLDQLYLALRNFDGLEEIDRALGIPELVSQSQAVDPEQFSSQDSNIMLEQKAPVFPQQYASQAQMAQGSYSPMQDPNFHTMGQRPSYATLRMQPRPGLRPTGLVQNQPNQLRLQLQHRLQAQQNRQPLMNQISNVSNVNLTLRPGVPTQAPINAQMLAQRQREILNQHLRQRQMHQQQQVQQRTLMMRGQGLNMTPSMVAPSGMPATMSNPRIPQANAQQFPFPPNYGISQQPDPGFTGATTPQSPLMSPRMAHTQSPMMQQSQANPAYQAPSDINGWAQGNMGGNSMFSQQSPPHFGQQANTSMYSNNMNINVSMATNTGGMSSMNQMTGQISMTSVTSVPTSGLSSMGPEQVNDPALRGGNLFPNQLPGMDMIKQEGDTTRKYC", "assay": "SRC2 coactivator transcriptional activity inhibitors, confirmation, cell-based, luminescence, HEK293, triplicate (AID 652008;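 active = mean inhibition above 46.5%, the solvent-only control mean plus 3 SD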;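 note: 0% = DMSO-treated cells and 100% = Gossypol at 36 µM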)", "conditions": "HEK293 GAL4-SRC2 luciferase reporter, at 8.9 µM, hits give high values"}}, "note": "Unmarked numbers belong to inactive results. Calls of active or inactive are those of the source. Cut-off read from the data, not from the text of the source, unless noted: active = inhibition above about 28%; inactive = the rest.", "data": [{"smiles": "O=C1CCc2cc(OCCCCc3nnnn3C3CCCCC3)ccc2N1", "values": [{"measurement": "inhibition", "setting": "[1]", "value": 12.9, "unit": "%"}, {"measurement": "inhibition", "setting": "[2]", "value": "54% (active)"}, {"measurement": "inhibition", "setting": "[3]", "value": "49.8% (active)"}, {"measurement": "inhibition", "setting": "[4]", "value": 9.24, "unit": "%"}]}, {"smiles": "COc1ccc(CCn2c(C)cc(C(=O)COC(=O)c3ccc(O)cc3O)c2C)cc1", "values": [{"measurement": "inhibition", "setting": "[1]", "value": 5.91, "unit": "%"}, {"measurement": "inhibition", "setting": "[2]", "value": "41.5% (active)"}, {"measurement": "inhibition", "setting": "[3]", "value": 28.4, "unit": "%"}, {"measurement": "inhibition", "setting": "[4]", "value": -15, "unit": "%"}]}, {"smiles": "COc1cc2c(cc1OC)C(C1C(=O)CC(C)CC1=O)N(C(=O)CCl)CC2", "note": "(configuration not stated)", "values": [{"measurement": "inhibition", "setting": "[1]", "value": 19.1, "unit": "%"}, {"measurement": "inhibition", "setting": "[2]", "value": "54.1% (active)"}, {"measurement": "inhibition", "setting": "[3]", "value": "58.5% (active)"}, {"measurement": "inhibition", "setting": "[4]", "value": -19.1, "unit": "%"}]}, {"smiles": "COc1ccc(OC)c(N(CCN2C(=O)c3ccccc3C2=O)C(=O)CCl)c1", "values": [{"measurement": "inhibition", "setting": "[1]", "value": 10.9, "unit": "%"}, {"measurement": "inhibition", "setting": "[2]", "value": 30.5, "unit": "%"}, {"measurement": "inhibition", "setting": "[3]", "value": "54% (active)"}, {"measurement": "inhibition", "setting": "[4]", "value": 16.1, "unit": "%"}, {"measurement": "inhibition", "setting": "[5]", "value": 30.9, "unit": "%"}, {"measurement": "inhibition", "setting": "[6]", "value": "57.6% (active)"}]}, {"smiles": "CCOc1ccc(-c2cc(CCCC(=O)Nc3cccc(OC)c3)no2)cc1", "values": [{"measurement": "inhibition", "setting": "[1]", "value": "40.6% (active)"}, {"measurement": "inhibition", "setting": "[2]", "value": 40.9, "unit": "%"}, {"measurement": "inhibition", "setting": "[3]", "value": "48.5% (active)"}, {"measurement": "inhibition", "setting": "[4]", "value": 6.33, "unit": "%"}, {"measurement": "inhibition", "setting": "[5]", "value": "36.8% (active)"}, {"measurement": "inhibition", "setting": "[6]", "value": "58.9% (active)"}]}, {"smiles": "COc1ccc(CCNc2ncnc3sc(C)cc23)cc1OC", "values": [{"measurement": "inhibition", "setting": "[1]", "value": "35.5% (active)"}, {"measurement": "inhibition", "setting": "[2]", "value": "90.1% (active)"}, {"measurement": "inhibition", "setting": "[3]", "value": "57.7% (active)"}, {"measurement": "inhibition", "setting": "[4]", "value": "57.9% (active)"}, {"measurement": "inhibition", "setting": "[5]", "value": 16.6, "unit": "%"}, {"measurement": "inhibition", "setting": "[6]", "value": 25.8, "unit": "%"}]}, {"smiles": "Cc1nnsc1C(=O)NC1CCCc2c1cnn2-c1ccc(C(C)(C)C)cc1", "note": "(configuration not stated)", "values": [{"measurement": "inhibition", "setting": "[1]", "value": "29.2% (active)"}, {"measurement": "inhibition", "setting": "[2]", "value": "50.7% (active)"}, {"measurement": "inhibition", "setting": "[3]", "value": "63.2% (active)"}, {"measurement": "inhibition", "setting": "[4]", "value": "50.6% (active)"}, {"measurement": "inhibition", "setting": "[5]", "value": 13.8, "unit": "%"}, {"measurement": "inhibition", "setting": "[6]", "value": 31.2, "unit": "%"}]}, {"smiles": "O=C(CCl)N1CCN(S(=O)(=O)Cc2ccccc2)CC1", "values": [{"measurement": "inhibition", "setting": "[1]", "value": 25.3, "unit": "%"}, {"measurement": "inhibition", "setting": "[2]", "value": "52.9% (active)"}, {"measurement": "inhibition", "setting": "[3]", "value": "47.5% (active)"}, {"measurement": "inhibition", "setting": "[4]", "value": 15.9, "unit": "%"}, {"measurement": "inhibition", "setting": "[5]", "value": 12.1, "unit": "%"}, {"measurement": "inhibition", "setting": "[6]", "value": 46.2, "unit": "%"}]}]}
